# Source: PubChem BioAssay (NCATS)
# Inconclusive results are not listed. Entries that show only a call come without a potency. Some compounds were tested as several samples or in several runs, with calls that do not always agree. Calls of active or inactive are those of the source. Unless noted, calls come from the whole dose curve; as a rule, active = well fitted curve in the direction sought with a large enough effect; inconclusive = small, poorly fitted or top-dose-only effect, or another doubt; inactive = no such curve, though single readings can be large; an effect the other way counts as inactive or inconclusive.
# Legend:
# [1] = molecular target: Peptidyl-prolyl cis-trans isomerase NIMA-interacting 1 (Homo sapiens) (UniProt Q13526); test: qHTS Validation Assay to Find Inhibitors of Pin1 (AID 504536; active = well fitted inhibition curve with a large enough effect in the polarisation, with a control signal flat, not every such curve was filed as active; the % refers to the polarisation)
# Outline: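 Fluorescence polarization competition: compounds (titration) displace HiFluor-488-labeled Pin1-1b peptide from Pin1 (0.3 uM final) in pH 7.5 HEPES buffer with DTT, 10 min at room temperature; %Activity normalized to no-enzyme wells, curves fitted.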
# [2] = molecular target: Phosphoglycerate kinase, glycosomal (Trypanosoma brucei brucei) (UniProt P07378); test: qHTS Validation Assay to Find Inhibitors of Phosphoglycerate Kinase (AID 504547)
# Outline: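 Inhibition of the enzyme is judged by a Kinase-Glo Plus luminescent signal following a one-hour incubation at room temperature. Because 1,3-BPG is unstable, it is made in situ by GAPDH at 100nM final; no-PGK wells define the baseline.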
# [3] = molecular target: phosphoglycerate mutase (Leishmania major) (UniProt Q4Q090); test: qHTS Validation Assay to Find Inhibitors of Phosphoglycerate Mutase (AID 504548); note: series mostly up to about 58 µM
# Outline: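 Luminescent end-point read-out via Kinase-GloPlus after a 10-minute development. Reaction: 1.25nM Leishmania major PGAM with substrate and compound, 45 minutes at room temperature in TEA buffer (pH 7.6) with MgCl2 and Tween-20.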
# [4] = molecular target: Ubiquitin carboxyl-terminal hydrolase 1 (Homo sapiens) (UniProt O94782); test: Inhibitors of USP1/UAF1: Pilot qHTS (AID 504865); note: nearly all actives have a fitted effect of over 35% in size; note: potency is the fitted concentration of half-maximal effect
# Outline: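 USP1/UAF1 complex (1nM) preincubated with compound 15 min at room temperature, then Ub-Rho substrate (150nM final) added. Fluorescence read kinetically at 480/540 nm, 6 reads every 60 seconds. Buffer: 50mM HEPES pH 7.8, 0.5mM EDTA, 0.1 mg/ml BSA, 1mM TCEP, 0.01% Tween-20.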
# [5] = qHTS for Inhibitors of ATXN expression: Validation of Cytotoxic Assay (AID 588349)
# Outline: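 Read-out: ATP-based luminescence (CellTiter Glo) reflecting viability of HEK293 cells after 72 hr incubation at 37 degrees C with a concentration series of each compound.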
# [6] = qHTS for Inhibitors of ATXN expression: Validation (AID 588378); note: series mostly up to about 57 µM; nearly all actives have a fitted effect of over 75% in size
# Outline: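 Luminescence from an ATXN2-FFLuc reporter in HEK293 cells served as read-out after 24 h compound treatment at 37 degrees C; CellTiter-Fluor fluorescence was recorded first to assess viability.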
# [7] = molecular target: DNA dC->dU-editing enzyme APOBEC-3G (Homo sapiens) (UniProt Q9HC16); test: qHTS for inhibitors of Vif-A3G interactions: Validation (AID 588379)
# Outline: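 HeLa cells stably expressing Vif and A3G-eYFP, 700 cells/well, incubated overnight at 37 deg C, then exposed to compound overnight at 37 deg C. Inhibition of Vif-mediated degradation read as increased yellow fluorescence (Ex 488/Em 500-530) by laser-scanning cytometry.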
# Sequence of phosphoglycerate mutase (Leishmania major) (Q4Q090 1-553): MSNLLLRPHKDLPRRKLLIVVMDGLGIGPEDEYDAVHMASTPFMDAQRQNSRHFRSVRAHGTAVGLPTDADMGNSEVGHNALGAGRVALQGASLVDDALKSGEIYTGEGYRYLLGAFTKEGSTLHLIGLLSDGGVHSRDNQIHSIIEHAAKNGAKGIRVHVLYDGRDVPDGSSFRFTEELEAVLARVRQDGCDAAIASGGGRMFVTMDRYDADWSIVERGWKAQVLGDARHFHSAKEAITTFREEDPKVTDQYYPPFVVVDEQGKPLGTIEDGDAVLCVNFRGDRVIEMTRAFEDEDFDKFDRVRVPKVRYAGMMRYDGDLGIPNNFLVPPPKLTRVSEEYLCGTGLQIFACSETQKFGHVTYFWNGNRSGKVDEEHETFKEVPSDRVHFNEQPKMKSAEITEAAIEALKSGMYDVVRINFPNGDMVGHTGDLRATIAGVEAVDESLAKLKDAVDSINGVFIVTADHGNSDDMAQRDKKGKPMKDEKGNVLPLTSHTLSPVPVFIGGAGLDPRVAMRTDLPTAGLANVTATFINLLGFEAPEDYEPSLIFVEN
# Sequence of Peptidyl-prolyl cis-trans isomerase NIMA-interacting 1 (Homo sapiens) (Q13526 whole entry, looked up): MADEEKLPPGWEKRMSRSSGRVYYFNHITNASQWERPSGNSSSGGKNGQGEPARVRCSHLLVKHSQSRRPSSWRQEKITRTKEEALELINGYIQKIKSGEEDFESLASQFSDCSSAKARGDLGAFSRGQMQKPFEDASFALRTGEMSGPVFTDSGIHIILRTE
# Sequence of Ubiquitin carboxyl-terminal hydrolase 1 (Homo sapiens) (O94782 whole entry, looked up): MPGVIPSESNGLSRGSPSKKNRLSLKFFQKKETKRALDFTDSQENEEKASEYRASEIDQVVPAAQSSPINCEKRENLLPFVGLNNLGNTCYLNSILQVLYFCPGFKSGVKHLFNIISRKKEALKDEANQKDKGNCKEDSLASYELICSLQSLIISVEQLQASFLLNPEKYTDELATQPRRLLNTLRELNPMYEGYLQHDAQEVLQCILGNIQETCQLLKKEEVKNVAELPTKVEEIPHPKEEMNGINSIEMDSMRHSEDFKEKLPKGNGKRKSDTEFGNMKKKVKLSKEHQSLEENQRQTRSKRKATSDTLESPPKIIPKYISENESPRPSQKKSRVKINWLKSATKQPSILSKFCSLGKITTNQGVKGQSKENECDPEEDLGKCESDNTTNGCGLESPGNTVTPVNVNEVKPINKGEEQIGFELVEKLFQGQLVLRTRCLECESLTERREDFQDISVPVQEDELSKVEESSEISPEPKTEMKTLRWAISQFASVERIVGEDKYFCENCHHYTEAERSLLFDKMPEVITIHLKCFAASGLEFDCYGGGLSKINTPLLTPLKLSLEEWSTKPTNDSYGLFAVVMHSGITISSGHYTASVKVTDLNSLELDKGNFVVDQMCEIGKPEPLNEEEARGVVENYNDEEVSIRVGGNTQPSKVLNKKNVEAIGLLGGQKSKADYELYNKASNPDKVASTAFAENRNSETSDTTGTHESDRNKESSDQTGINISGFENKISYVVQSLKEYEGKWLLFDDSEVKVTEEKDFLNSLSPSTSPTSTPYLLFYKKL
# Sequence of Phosphoglycerate kinase, glycosomal (Trypanosoma brucei brucei) (P07378 whole entry, looked up): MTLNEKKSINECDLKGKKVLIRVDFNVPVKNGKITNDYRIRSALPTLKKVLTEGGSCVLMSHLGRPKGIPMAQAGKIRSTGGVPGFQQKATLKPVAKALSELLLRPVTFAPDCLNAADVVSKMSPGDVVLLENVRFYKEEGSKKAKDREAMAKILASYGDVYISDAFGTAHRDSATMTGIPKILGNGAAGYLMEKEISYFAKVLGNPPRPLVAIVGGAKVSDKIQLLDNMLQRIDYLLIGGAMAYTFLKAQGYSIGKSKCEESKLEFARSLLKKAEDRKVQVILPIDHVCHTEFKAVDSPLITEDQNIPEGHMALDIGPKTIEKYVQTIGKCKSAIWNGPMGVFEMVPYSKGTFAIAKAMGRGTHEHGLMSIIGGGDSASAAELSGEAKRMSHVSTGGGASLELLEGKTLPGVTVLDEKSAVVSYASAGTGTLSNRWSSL
# Sequence of DNA dC->dU-editing enzyme APOBEC-3G (Homo sapiens) (Q9HC16 whole entry, looked up): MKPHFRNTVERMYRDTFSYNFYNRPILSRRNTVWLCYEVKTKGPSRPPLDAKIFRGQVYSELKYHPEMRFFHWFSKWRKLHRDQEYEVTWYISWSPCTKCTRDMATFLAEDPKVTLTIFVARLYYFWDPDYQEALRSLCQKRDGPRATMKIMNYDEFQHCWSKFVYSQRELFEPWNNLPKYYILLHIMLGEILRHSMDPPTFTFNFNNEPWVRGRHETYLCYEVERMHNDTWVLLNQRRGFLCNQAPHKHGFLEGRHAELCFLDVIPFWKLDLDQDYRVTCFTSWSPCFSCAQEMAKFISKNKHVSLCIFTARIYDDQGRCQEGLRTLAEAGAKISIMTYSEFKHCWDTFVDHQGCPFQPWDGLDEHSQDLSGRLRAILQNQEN
SMILES,Potency [1],Potency [2],outcome [3],Potency [4],outcome [5],Potency [6],outcome [7]
CCOC(=O)c1ncn2c1CN(C)C(=O)c1cc(F)ccc1-2,inactive,inactive,inactive,inactive,inactive,inactive,inactive
COc1ccccc1N1CCN(CC(O)COc2cccc3ccccc23)CC1 (stereo not given),inactive,inactive,inactive,–,–,–,–
CC(C(=O)O)c1cccc(C(=O)c2ccccc2)c1 (stereo not given),inactive,inactive,inactive,inactive,inactive,inactive,–
COc1ccc(C2CNC(=O)C2)cc1OC1CCCC1 (stereo not given),inactive,inactive,inactive,inactive,inactive,inactive,–
O=C1Cc2cc(CCN3CCN(c4nsc5ccccc45)CC3)c(Cl)cc2N1,inactive,inactive,inactive,–,–,–,–
COc1cc2nc(N(C)CCCNC(=O)C3CCCO3)nc(N)c2cc1OC (stereo not given),inactive,inactive,inactive,inactive,inactive,inactive,–
CCc1cccc2c3c([nH]c12)C(CC)(CC(=O)O)OCC3 (stereo not given),inactive,inactive,inactive,inactive,inactive,inactive,–
OCCN1CCN(CCCN2c3ccccc3Sc3ccc(C(F)(F)F)cc32)CC1,inactive,inactive,inactive,–,–,–,–
CCC1(C)CC(=O)NC1=O (stereo not given),inactive,inactive,inactive,inactive,inactive,inactive,–
CN(C)c1nc(N(C)C)nc(N(C)C)n1,inactive,inactive,inactive,inactive,inactive,inactive,–
Nc1nc2c(ncn2COC(CO)CO)c(=O)[nH]1,inactive,inactive,inactive,inactive,inactive,inactive,–
Clc1ccc2c(c1)C(N1CCNCC1)=Nc1ccccc1O2,inactive,inactive,inactive,inactive,–,–,–
Cc1cc(C(C)(C)C)cc(C)c1CC1=NCCN1,inactive,inactive,inactive,inactive,inactive,–,–
COc1ccccc1OCCNCC(O)COc1cccc2[nH]c3ccccc3c12 (stereo not given),inactive,inactive,inactive,inactive,–,–,–
Cc1ccccc1N1C(=O)c2cc(S(N)(=O)=O)c(Cl)cc2NC1C (stereo not given),inactive,inactive,inactive,inactive,inactive,inactive,–
COc1ccccc1OCC(O)CN1CCN(CC(=O)Nc2c(C)cccc2C)CC1 (stereo not given),inactive,inactive,inactive,inactive,inactive,inactive,–

SMILES,Potency [1],Potency [2],outcome [3],Potency [4],outcome [5],Potency [6],outcome [7]
NC(=O)NO,inactive,inactive,inactive,inactive,inactive,inactive,–
NC(CO)C(=O)NNCc1ccc(O)c(O)c1O (stereo not given),inactive,inactive,inactive,inactive,inactive,inactive,–
NCCc1cnc[nH]1,inactive,inactive,inactive,44.7 µM (active) and inactive,inactive,inactive,–
CN1C(C(=O)Nc2ccccn2)=C(O)c2ccccc2S1(=O)=O,inactive,inactive,inactive,inactive,inactive,inactive,inactive
CC1COc2c(N3CCN(C)CC3)c(F)cc3c(=O)c(C(=O)O)cn1c23 (stereo not given),inactive,inactive,inactive,inactive,inactive,inactive,–
CC(CCc1ccc(O)cc1)NCCc1ccc(O)c(O)c1 (stereo not given),inactive,inactive,inactive,inactive,–,–,–
C[C@H]1c2cccc(O)c2C(O)=C2C(=O)[C@]3(O)C(O)=C(C(N)=O)C(=O)[C@@H](N(C)C)[C@@H]3[C@@H](O)[C@@H]21,inactive,inactive,inactive,inactive,inactive,inactive,–
CN(C)CCC=C1c2ccccc2C=Cc2ccccc21,inactive,inactive,inactive,inactive,inactive,–,–
CCN1CCCC1CNC(=O)c1cc(S(=O)(=O)CC)c(N)cc1OC (stereo not given),inactive,inactive,inactive,inactive,inactive,inactive,–
CC(C)NCC(O)COc1ccc(CCOCC2CC2)cc1 (stereo not given),inactive,inactive,inactive,inactive,inactive,inactive,–
CCCNCC(O)COc1ccccc1C(=O)CCc1ccccc1 (stereo not given),inactive,inactive,inactive,–,–,–,–
CN1CCN(CCCN2c3ccccc3Sc3ccc(Cl)cc32)CC1,inactive,inactive,inactive,–,–,–,–
COc1nc(C)nc(Cl)c1NC1=NCCN1,inactive,inactive,inactive,inactive,inactive,inactive,–
Clc1ccc2nsnc2c1NC1=NCCN1,inactive,inactive,inactive,inactive,inactive,inactive,–
O=C(C1CCCCC1)N1CC(=O)N2CCc3ccccc3C2C1 (stereo not given),inactive,inactive,inactive,inactive,inactive,inactive,–
